Lassa entry inh: Lassa virus entry inhibition; Lassa virus pseudotype entry inhibition, cell reporter; Potency, µM (doses to about 37.9 µM), usual class: inhibitors; 300,000 compounds, 1.2% hits; AID 540256; calls by dose curve; tested in HEK293 cells; also: nearly all actives have a fitted effect of over 50% in size
Marburg entry inh: Marburg virus entry inhibition; 300,000 compounds, 1.8% hits; Marburg virus pseudotyped entry inhibition, cell reporter; AID 540276; Potency, µM (titrated, usually from 37.8 µM), usual class: inhibitors; calls by dose curve; tested in HEK293 cells
HCV inh: HCV inhibition | AID 651820 | Huh7.5.1 HCVcc-Cre infection, luciferase reporter, 44 h | 340,000 compounds, 3.4% hits | Potency, µM (series often up to 41.8 µM), hits mostly inhibitors; active = well fitted inhibition curve with a large enough effect; inconclusive = small, poorly fitted or top-dose-only effect, or another doubt; inactive = no such curve, though single readings can be large or run the other way
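Compounds are dispensed onto cells plated 4 h earlier at 1,000 per well, with HCVcc-Cre virus (about 0.5 moi) added next. Following 44 h of culture, luminescent signal is measured for 15 sec after 15 min with substrate at room temperature.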
HCMV inh: inhibitors of human cytomegalovirus; activity change, negative = inhibition, % at 57.5 µM; AID 1259415; 410,000 compounds, 4.5% hits; HFF cells, HCMV-luciferase reporter, 72 h; stronger effect = lower value; in the data active = activity change below about -60%; inconclusive = no clear call, values can overlap the other calls; inactive = above about -39%
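Steps: HFFs plated, 16 h 37C; compounds added; HCMV-luciferase added to MOI 1 PFU/cell; 72 h 37C; OneGlo reagent, 5 min room temperature; luminescence read, normalized to controls.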
FMDV inh: antivirals against foot and mouth disease virus; FMDV antiviral cell-based qHTS; Potency, µM (top dose mostly 57.9 µM), most hits filed as inhibitors; 410,000 compounds, 1.2% hits; calls by dose curve; tested in HEK293T cells; also: read-out not given here; nearly all actives have a fitted effect of over 45% in size
Of the large screens only hits and unclear results are named; the others gave an inactive call. An excerpt weighted towards active compounds, which were near 7.9% of everything screened.

CCCSc1nc(C)c2cc(C)cc(C)c2n1	Marburg entry inh inconclusive
O=C(c1cccc([N+](=O)[O-])c1)N1CCN(c2ncccn2)CC1	none (no result: Lassa entry inh, Marburg entry inh)
Fc1ccc(NC(=S)N2CCCN(c3ccc(C(F)(F)F)cn3)CC2)c(F)c1	HCV inh 0.5µM, HCMV inh -80, FMDV inh inconclusive (no result: Lassa entry inh, Marburg entry inh)
O=C(Nc1ccc(Cl)cc1)c1nc[nH]c1C(=O)NCc1ccccc1	HCV inh inconclusive, HCMV inh -73.6 (no result: Lassa entry inh, Marburg entry inh)
C[C@@H]1CCCCO[C@@H](CN(C)Cc2ccc(Cl)c(Cl)c2)[C@@H](C)CN([C@H](C)CO)C(=O)c2cc(NC(=O)CCC(F)(F)F)ccc2O1	HCMV inh -60 (no result: Lassa entry inh, Marburg entry inh, HCV inh)
COc1ccc(NC(=O)CN2CCCCC2)cc1S(=O)(=O)N1CCCCC1	Lassa entry inh inconclusive
O=C1N(Cc2cccnc2)C[C@@H]2C[C@@H](c3ccc(C(F)(F)F)cc3)N3CCC[C@@]123	none
CCc1ccc(NC(=O)N(C2CCCCC2)C(C)c2cccnc2)cc1 (stereo not drawn)	Marburg entry inh inconclusive
CC1C/C(=C/c2ccncc2)C(=O)/C(=C/c2ccncc2)C1 (stereo not drawn)	HCV inh inconclusive, HCMV inh -100.7, FMDV inh 10µM (no result: Lassa entry inh, Marburg entry inh)
O=C(Nc1cccc(NC(=O)c2ccccc2Cl)c1)c1cccs1	HCV inh inconclusive, HCMV inh -81
COc1ccc(-c2ccc(/C=C3/C(=N)N4C(C)=CSC4=NC3=O)o2)c([N+](=O)[O-])c1	FMDV inh 40µM
NC(=O)c1cc(Sc2ccccc2)nc2ccccc12	none
O=C(Nc1cccc(F)c1)N1CC2(CCN(C(=O)c3cc(C(F)(F)F)cc(C(F)(F)F)c3)CC2)C1	none (no result: Lassa entry inh, Marburg entry inh, HCV inh, HCMV inh)
C(=N\Nc1nc(Nc2ccccc2)nc(N2CCOCC2)n1)/c1c[nH]c2ccccc12	Lassa entry inh inconclusive, Marburg entry inh 0.073µM, HCV inh 3.5µM
CC1=CCC2C(=O)N(c3ccc(C(=O)Nc4ccccc4Cl)cc3)C(=O)C2C1 (stereo not drawn)	HCMV inh -102 (no result: Lassa entry inh, Marburg entry inh)
CCCN(CC(=O)Nc1ccccc1C)C(=O)c1ccc(S(=O)(=O)N2CCCCCC2)cc1	Marburg entry inh inconclusive
CCOC(=O)c1c(-c2ccccc2)cn2c(C)cc(C)nc12	Lassa entry inh inconclusive
CNC(=O)C[C@H]1C(=O)N(c2ccc(OC)cc2)C[C@@H]1C	Lassa entry inh inconclusive (no result: Marburg entry inh, HCV inh)
COC(=O)c1ccc(COc2ccccc2/C=C(\C#N)C(=O)Nc2c(C)cccc2C)cc1	Lassa entry inh inconclusive, Marburg entry inh 11µM, HCV inh inconclusive, FMDV inh 11µM
C=CC[C@H](CC(=O)NCCO)C(=O)NC[C@@H](OC(=O)[C@@H](CC=C)Cc1ccc(F)cc1)c1ccccc1	none (no result: Lassa entry inh, Marburg entry inh)
Oc1cccc(-c2nnc(-c3cccc(O)c3)nn2)c1	Lassa entry inh inconclusive, Marburg entry inh inconclusive, HCV inh inconclusive, FMDV inh 8.9µM
N#CC1=C(N)Oc2c(ccc3ccccc23)C1c1ccsc1 (stereo not drawn)	Marburg entry inh inconclusive, HCV inh inconclusive
CC(=O)Nc1ccc(CN(C)CC2CCCN(CCc3cccc(C(F)(F)F)c3)C2)cc1 (stereo not drawn)	Lassa entry inh inconclusive, Marburg entry inh 10µM, HCV inh 1.4µM
Cc1ccc(S(=O)(=O)n2nc(-c3ccco3)nc2N)cc1	HCMV inh -67
Cc1nn(C)c2ncc(C(=O)c3cc(F)ccc3O)cc12	Marburg entry inh inconclusive, FMDV inh inconclusive
COc1c(-c2ccc(O)c(O)c2)oc2cc(O)cc(O)c2c1=O	none (no result: Lassa entry inh, Marburg entry inh)
FC(F)(F)c1cc(-c2cccs2)nc(-n2cc(Cl)cn2)n1	HCV inh 10µM, FMDV inh inconclusive
NC(=O)c1ccc(N2CCN(S(=O)(=O)c3cccs3)CC2)c([N+](=O)[O-])c1	HCV inh 2.2µM, HCMV inh -84, FMDV inh 20µM (no result: Lassa entry inh, Marburg entry inh)
Cc1cccc(NC(=O)c2nc[nH]c2C(=O)Nc2cc(Br)ccc2F)c1	HCMV inh -88.4 (no result: Lassa entry inh, Marburg entry inh, HCV inh)
Cc1csc2ncnc(N3CCN(S(=O)(=O)c4cccc(C(F)(F)F)c4)CC3)c12	Lassa entry inh inconclusive, Marburg entry inh inconclusive, HCMV inh -92, FMDV inh inconclusive (no result: HCV inh)
CCCc1cc(=O)oc2cc3oc(C)c(C)c3cc12	HCV inh 22µM
CCCN(CCC)C(=O)CSc1nc2ccccc2c(=O)n1CC1COc2ccccc2O1 (stereo not drawn)	Lassa entry inh inconclusive, Marburg entry inh inconclusive, HCV inh inconclusive
CC(C)[C@H](NC(=O)N1c2ccccc2NC(=O)[C@@H]1C(C)C)C(=O)N[C@@H](C(=O)O)c1ccccc1	HCV inh 0.35µM (no result: Lassa entry inh, Marburg entry inh)
CCOC(=O)CSc1nc2ccccc2c(=O)n1CC1CCCO1 (stereo not drawn)	HCV inh 8.9µM
O=C(CS(=O)(=O)Cc1ccccc1)Nc1nc2c(s1)CCCC2	none
CCOc1ccccc1NC(=O)Nc1cccc(S(N)(=O)=O)c1	Lassa entry inh inconclusive, HCV inh 32µM, HCMV inh inconclusive
CCOc1ccc(CCNC(=O)c2cc3c(-c4cccc(OC)c4)nn(C)c3s2)cc1OCC	Lassa entry inh inconclusive, Marburg entry inh inconclusive, HCMV inh -63, FMDV inh inconclusive (no result: HCV inh)
COc1cc(-c2c(OC)cccc2OC)cc2c1OCCN(C(=O)CCC(=O)c1ccc(F)cc1)C2	none (no result: Lassa entry inh, Marburg entry inh, HCV inh, HCMV inh)
Cc1ccc2nc3sc(C(=O)N4CCOCC4)c(N)c3cc2c1	Lassa entry inh inconclusive, Marburg entry inh 0.41µM, HCMV inh -69, FMDV inh 10µM
Cc1ccc(NC(=O)CSc2nc(-c3ccco3)nc3cc(=O)[nH]n23)cc1C	none (no result: Marburg entry inh, HCV inh)
O=S(=O)(c1ccccc1)N1CCN=C1SCc1c(F)cccc1Cl	Lassa entry inh inconclusive, HCV inh inconclusive, HCMV inh -80
O=c1oc(-c2ccccc2)cc(Cl)c1Cl	Lassa entry inh inconclusive, Marburg entry inh 11µM, HCV inh inconclusive, HCMV inh -101, FMDV inh 25µM
CCc1ccc(CNC(=O)CCSCc2ccccc2F)cc1	none (no result: Marburg entry inh, HCV inh)
COc1cccc(-c2nn(C)c3sc(C(=O)NCc4cc(OC)ccc4OC)cc23)c1	FMDV inh inconclusive (no result: HCV inh)
Cn1cc([C@@H]2C[C@H]3CN(Cc4cccc(Cl)c4)C(=O)[C@]34CCCN24)c(-c2ccccc2)n1	Lassa entry inh inconclusive, Marburg entry inh inconclusive, HCV inh 10µM
Cc1n[nH]c(C)c1S(=O)(=O)N1CCCC(C(=O)N2CCN(c3ccc(Cl)cc3)CC2)C1 (stereo not drawn)	Lassa entry inh inconclusive, Marburg entry inh inconclusive, HCV inh inconclusive, HCMV inh -76, FMDV inh 20µM
CCOc1ccc(N(CC(=O)Nc2ccc3c(c2)OCCO3)S(=O)(=O)c2c(C)noc2C)cc1	none (no result: Lassa entry inh)
CC(=O)c1c(NCCc2ccccc2)nc(=S)n(-c2ccccc2)c1C	HCV inh inconclusive, HCMV inh -101, FMDV inh inconclusive (no result: Lassa entry inh, Marburg entry inh)
O=C(CC1(O)C(=O)N(CCc2ccccc2)c2ccc(Br)cc21)c1ccccc1O (stereo not drawn)	Lassa entry inh inconclusive, HCMV inh -77 (no result: HCV inh)
CC(C)CN(CCNC(=O)c1cn(C)c2ccc(S(=O)(=O)N3CCCCCC3)cc2c1=O)CC(C)C	none (no result: HCV inh)
CCOC(=O)c1sc(NC(=O)c2cc(-c3ccccc3)nc3ccccc23)c(C#N)c1C	Marburg entry inh inconclusive, HCMV inh -95, FMDV inh inconclusive
O=C(O)Cc1coc2ccc3ccccc3c12	none
COc1ccc(NC(=O)CN(C)C(=O)c2cccc(S(=O)(=O)N3CCN(c4ccc(F)cc4)CC3)c2)cc1	HCV inh 12.6µM, HCMV inh -73.4, FMDV inh inconclusive (no result: Lassa entry inh)
CCOC(=O)c1ccc(N2C(=O)c3n[nH]c(-c4cccs4)c3C2c2ccc(OCC)cc2)cc1 (stereo not drawn)	Lassa entry inh inconclusive, Marburg entry inh 13µM, HCMV inh -105 (no result: HCV inh)

Assay outcomes from PubChem BioAssay.
